From PubChem BioAssay (EPA / NIEHS)
Calls of active or inactive are those of the source. The calls were made as follows: active = hit-call score of the fitted dose curve at least 0.9, where 1 is the maximum; inactive = score below 0.9.

Legend:
[1] = ATG_GLI_CIS: Attagene CIS-FACTORIAL HepG2 Assay for human Zinc Finger Protein GLI1 (AID 2282945); conditions: HepG2, Attagene cis-factorial reporter mRNA, GLI element; actives raise or lower the signal
Method in brief: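 Transiently transfected HepG2 cells report endogenous transcription factor activity via cis-element-driven reporter units. After 24 h compound exposure, reporter mRNA was measured by RT-PCR with capillary electrophoresis; bidirectional fitting against DMSO baseline.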

[2] = biological target: Bile acid receptor (Homo sapiens) (UniProt Q96RI1); test: ATG_IR1_CIS: Attagene CIS-FACTORIAL HepG2 Assay for human Nuclear Receptor Subfamily 1 Group H Member 4 (NR1H4), IR1 submotif (AID 2282946); conditions: IR1 reporter transcription, actives raise or lower the signal
Method in brief: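 Fluorescence of capillary-separated, HpaI-digested RT-PCR reporter products gave IR1-element mRNA induction in HepG2 cells 24 h after dosing. Endogenous transcription factors drove the cis-regulated reporters; activity was fitted bidirectionally against DMSO.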

[3] = ATG_GRE_CIS: Attagene CIS-FACTORIAL HepG2 Assay for human Glucocorticoid Response Elements (GRE) (AID 2282947); conditions: HepG2 GRE cis-reporter, Attagene multiplex mRNA; actives raise or lower the signal
Method in brief: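 Fluorescence intensity of reporter-specific cDNA fragments, separated by capillary electrophoresis, provides the signal. Constructs carry cis-regulating promoters in transiently transfected HepG2 liver cells; 24 h incubation; fitting is bidirectional against DMSO.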

[4] = ATG_ISRE_CIS: Attagene CIS-FACTORIAL HepG2 Assay for human Interferon Regulatory Factor 1 (IRF1) binding to an Interferon-Stimulated Response Element (ISRE) (AID 2282948); conditions: HepG2 ISRE cis-reporter (Attagene), mRNA transcription readout; actives raise or lower the signal
Method in brief: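 Signal reflects induction or loss of ISRE-linked reporter mRNA in transiently transfected HepG2 cells after a 24 h treatment, detected by fluorescent RT-PCR fragments on capillary electrophoresis and normalised to DMSO.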

[5] = ATG_M_32_CIS: Attagene CIS-FACTORIAL HepG2 Assay for M32 Transcription Factor (Internal Marker) (AID 2282949); conditions: HepG2 Attagene cis-factorial M32 reporter, mRNA; actives raise or lower the signal;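 also: background control marker of the multiplexed CIS panel rather than a real target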
Method in brief: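 HepG2 transfectants (cis-regulated reporter transcription units) dosed 24 h. Reporter mRNA by RT-PCR plus CE, analysed as gain or loss relative to DMSO.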

[6] = ATG_M_06_CIS: Attagene CIS-FACTORIAL HepG2 Assay for M06 Transcription Factor (Internal Marker) (AID 2282950); conditions: HepG2 Attagene CIS-FACTORIAL M06 internal marker reporter; actives raise or lower the signal
Method in brief: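 HepG2 liver cells, 24 h exposure. Reporter transcripts from transfected cis-element constructs quantified by RT-PCR/capillary electrophoresis fluorescence. Bidirectional curve fit against DMSO.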

[7] = biological target: Hypoxia-inducible factor 1-alpha (Homo sapiens) (UniProt Q16665); test: ATG_HIF1a_CIS: Attagene CIS-FACTORIAL HepG2 Assay for human Hypoxia Inducible Factor 1 (HIF1A) (AID 2282951); conditions: HepG2 Attagene cis-factorial HIF1a reporter transcription; actives raise or lower the signal
Method in brief: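 Transient MRTU transfection of human HepG2 liver cells, 24 h compound treatment, then total RNA isolation, oligo(dT) reverse transcription, PCR amplification, fluorescent labelling and capillary electrophoresis of reporter fragments. Gain or loss relative to DMSO.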

[8] = biological target: Hepatocyte nuclear factor 6 (Homo sapiens) (UniProt Q9UBC0); test: ATG_HNF6_CIS: Attagene CIS-FACTORIAL HepG2 Assay for human Hepatocyte Nuclear Factor 6 (HNF6) (AID 2282952); conditions: HepG2 Attagene cis-factorial HNF6 reporter transcription; actives raise or lower the signal
Method in brief: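 Readout: fluorescent reporter-transcript fragments resolved by capillary electrophoresis after RT-PCR, reflecting endogenous factor activity in transfected HepG2. Exposure 24 h. Gain or loss of signal fitted bidirectionally against DMSO.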

[9] = ATG_MRE_CIS: Attagene CIS-FACTORIAL HepG2 Assay for human Metal Responsive Element (MRE) (AID 2282954); conditions: HepG2 MRE cis-reporter transcription, Attagene multiplex; actives raise or lower the signal
Method in brief: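 Measured here is mRNA induction from an MRE cis-element reporter in HepG2 after 24 h, quantified by fluorescence of labelled RT-PCR products on capillary electrophoresis; gain- and loss-of-signal fits use DMSO as baseline.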

[10] = ATG_PBREM_CIS: Attagene CIS-FACTORIAL HepG2 Assay for human Phenobarbital-responsive Enhancer Module (PBREM) (AID 2282955); conditions: HepG2 PBREM cis-reporter, Attagene multiplexed transcription; actives raise or lower the signal
Method in brief: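 Endogenous transcription factors in human liver HepG2 cells drive a PBREM cis-element reporter, whose transcript level after 24 h treatment is quantified by RT-PCR with capillary electrophoresis; activity fitted in both directions against DMSO.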

[11] = biological target: Paired box protein Pax-6 (Homo sapiens) (UniProt P26367); test: ATG_Pax6_CIS: Attagene CIS-FACTORIAL HepG2 Assay for human Paired Box 6 (PAX6) (AID 2282956); conditions: HepG2 CIS-FACTORIAL PAX6 reporter transcription, RNA readout; actives raise or lower the signal
Method in brief: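 Values derive from bidirectional curve fitting of reporter mRNA signal relative to DMSO. HepG2 cells bearing transfected cis-regulated MRTUs were exposed for 24 h; transcripts were read by RT-PCR and capillary electrophoresis.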

[12] = ATG_PXRE_CIS: Attagene CIS-FACTORIAL HepG2 Assay for human Pregnane X Receptor Element (PXRE) (AID 2282957); conditions: HepG2 Attagene CIS-FACTORIAL PXRE reporter, mRNA; actives raise or lower the signal
Method in brief: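 Read-out: fluorescence of reporter-specific RT-PCR products resolved by capillary electrophoresis, fitted bidirectionally relative to DMSO. Human HepG2 liver cells carried transfected cis-promoter reporter units and were exposed to chemicals for 24 h.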

[13] = ATG_PPRE_CIS: Attagene CIS-FACTORIAL HepG2 Assay for human Peroxisome Proliferator-activated Response Element (PPRE) (AID 2282958); conditions: HepG2 PPRE cis-element reporter, Attagene transcription factor profiling; actives raise or lower the signal
Method in brief: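 HepG2, transient MRTU transfection (cis promoter elements, endogenous TFs). 24 h dosing. RNA → oligo(dT) RT → PCR → 6-FAM primer extension → HpaI digest → CE. Bidirectional fit vs DMSO.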

[14] = ATG_Sox_CIS: Attagene CIS-FACTORIAL HepG2 Assay for human SRY-box transcription factor (SOX) (AID 2282960); conditions: HepG2 Attagene cis-factorial SOX reporter, mRNA; actives raise or lower the signal
Method in brief: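 Endogenous factor activity in human liver HepG2 cells carrying transfected cis-regulated reporter units. RNA taken 24 h post-dose, reverse-transcribed, PCR-amplified and sized by capillary electrophoresis. Gain or loss of signal fitted relative to DMSO.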

[15] = biological target: Transcription factor Sp1 (Homo sapiens) (UniProt P08047); test: ATG_Sp1_CIS: Attagene CIS-FACTORIAL HepG2 Assay for human Specificity Protein 1 (Sp1) (AID 2282961); conditions: HepG2 Sp1 cis-reporter transcription, actives raise or lower the signal
Method in brief: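 Transient MRTU-transfected HepG2, 24 h compound exposure. Total RNA → oligo(dT) RT → PCR of reporter → 6-FAM primer extension → HpaI digest → CE. Endpoint fitted both directions vs DMSO.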

[16] = ATG_SREBP_CIS: Attagene CIS-FACTORIAL HepG2 Assay for human Sterol Regulatory Element Binding (SREBP) (AID 2282962); conditions: HepG2 Attagene cis-factorial SREBP reporter, mRNA; actives raise or lower the signal
Method in brief: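 Values derive from bidirectional curve fitting with DMSO as baseline. The underlying measurement is reporter mRNA from cis-element-regulated units in transiently transfected HepG2, quantified by RT-PCR and capillary electrophoresis after 24 h exposure.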

[17] = biological target: Signal transducer and activator of transcription 3 (Homo sapiens) (UniProt P40763); test: ATG_STAT3_CIS: Attagene CIS-FACTORIAL HepG2 Assay for human Signal Transducer and Activator of Transcription 3 (STAT3) (AID 2282963); conditions: HepG2, Attagene cis-factorial STAT3 reporter transcription; actives raise or lower the signal
Method in brief: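 Fluorescence intensity of 6-FAM-labelled reporter fragments, separated by capillary electrophoresis after RT-PCR, gave the signal. Cells were HepG2 transfected with cis-element reporter units and treated 24 h; fitting was bidirectional relative to DMSO.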

[18] = ATG_TA_CIS: Attagene CIS-FACTORIAL HepG2 Assay for human TA Basal Promoter (AID 2282964); conditions: HepG2 Attagene CIS-factorial TA basal promoter reporter; actives raise or lower the signal
Method in brief: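 Fluorescence from labelled RT-PCR reporter fragments, separated by capillary electrophoresis, gives the signal. Cells: HepG2 transiently carrying multiple reporter units, 24 h chemical dosing. Gain or loss relative to DMSO.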

[19] = biological target: Heat shock factor protein 1 (Homo sapiens) (UniProt Q00613); test: ATG_HSE_CIS: Attagene CIS-FACTORIAL HepG2 Assay for human Heat Shock Transcription Factor 1 (HSE) (AID 2282953); conditions: HepG2 HSE cis-reporter, Attagene RNA transcription; actives raise or lower the signal
Method in brief: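 Endogenous transcription factor activity captured via cis-promoter reporter units transfected into HepG2; treatment lasted 24 h. Fluorescence intensity of reporter fragments analysed with bidirectional curve fitting, DMSO baseline.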

[20] = ATG_RORE_CIS: Attagene CIS-FACTORIAL HepG2 Assay for human RAR-related Orphan Receptor Element (RORE) (AID 2282959); conditions: HepG2 Attagene cis-factorial RORE reporter, mRNA; actives raise or lower the signal
Method in brief: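 Transient MRTU transfection of human HepG2 liver cells (FuGene 6); 24 h compound exposure; TriZol RNA, oligo(dT) RT, PCR, FAM labeling, HpaI cut, CE fragment analysis. DMSO = negative control/baseline.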

Measured: AC50

Hypoxia-inducible factor 1-alpha (Homo sapiens), sequence (Q16665 whole entry, looked up, the tested form may be a part): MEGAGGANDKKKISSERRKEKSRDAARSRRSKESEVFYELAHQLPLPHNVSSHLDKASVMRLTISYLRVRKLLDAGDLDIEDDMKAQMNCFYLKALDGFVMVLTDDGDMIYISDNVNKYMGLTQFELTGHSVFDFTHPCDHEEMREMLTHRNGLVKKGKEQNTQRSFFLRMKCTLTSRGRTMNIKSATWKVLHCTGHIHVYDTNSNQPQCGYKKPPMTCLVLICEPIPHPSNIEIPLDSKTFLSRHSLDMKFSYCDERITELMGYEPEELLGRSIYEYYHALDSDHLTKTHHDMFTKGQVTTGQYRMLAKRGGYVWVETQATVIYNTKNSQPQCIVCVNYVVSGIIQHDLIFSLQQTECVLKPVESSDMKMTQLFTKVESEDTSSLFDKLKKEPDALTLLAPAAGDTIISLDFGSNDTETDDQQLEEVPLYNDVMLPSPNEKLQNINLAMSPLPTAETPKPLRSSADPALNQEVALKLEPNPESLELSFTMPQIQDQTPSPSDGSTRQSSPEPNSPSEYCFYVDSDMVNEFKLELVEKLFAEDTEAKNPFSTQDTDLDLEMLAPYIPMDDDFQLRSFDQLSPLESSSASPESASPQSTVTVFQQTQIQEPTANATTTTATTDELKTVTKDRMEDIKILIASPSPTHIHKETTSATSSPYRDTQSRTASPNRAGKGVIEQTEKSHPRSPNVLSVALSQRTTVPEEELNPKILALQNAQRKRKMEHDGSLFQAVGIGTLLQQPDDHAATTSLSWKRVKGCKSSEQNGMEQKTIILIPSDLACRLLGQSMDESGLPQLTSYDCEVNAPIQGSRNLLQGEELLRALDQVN
Signal transducer and activator of transcription 3 (Homo sapiens), sequence (P40763 whole entry, looked up, the tested form may be a part): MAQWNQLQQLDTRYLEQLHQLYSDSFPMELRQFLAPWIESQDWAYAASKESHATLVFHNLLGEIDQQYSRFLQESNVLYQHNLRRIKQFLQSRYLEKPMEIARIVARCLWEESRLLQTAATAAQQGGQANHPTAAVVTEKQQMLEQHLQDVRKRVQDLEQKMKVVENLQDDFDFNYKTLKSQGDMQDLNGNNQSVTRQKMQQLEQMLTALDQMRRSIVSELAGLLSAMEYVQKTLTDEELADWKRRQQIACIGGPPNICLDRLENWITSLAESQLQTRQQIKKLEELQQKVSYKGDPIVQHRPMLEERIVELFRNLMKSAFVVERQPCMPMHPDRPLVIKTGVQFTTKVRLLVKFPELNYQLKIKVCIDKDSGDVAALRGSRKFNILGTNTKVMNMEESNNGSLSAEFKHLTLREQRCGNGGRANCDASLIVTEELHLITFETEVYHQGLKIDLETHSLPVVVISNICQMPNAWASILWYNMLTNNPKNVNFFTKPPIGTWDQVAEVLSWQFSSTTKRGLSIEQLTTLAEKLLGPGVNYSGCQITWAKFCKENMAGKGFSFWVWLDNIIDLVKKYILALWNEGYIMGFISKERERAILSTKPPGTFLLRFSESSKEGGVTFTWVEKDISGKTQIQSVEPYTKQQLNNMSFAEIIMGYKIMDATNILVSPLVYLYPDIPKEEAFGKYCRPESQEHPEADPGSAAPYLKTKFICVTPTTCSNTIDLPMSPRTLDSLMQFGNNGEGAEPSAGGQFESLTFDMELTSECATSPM
Transcription factor Sp1 (Homo sapiens), sequence (P08047 whole entry, looked up): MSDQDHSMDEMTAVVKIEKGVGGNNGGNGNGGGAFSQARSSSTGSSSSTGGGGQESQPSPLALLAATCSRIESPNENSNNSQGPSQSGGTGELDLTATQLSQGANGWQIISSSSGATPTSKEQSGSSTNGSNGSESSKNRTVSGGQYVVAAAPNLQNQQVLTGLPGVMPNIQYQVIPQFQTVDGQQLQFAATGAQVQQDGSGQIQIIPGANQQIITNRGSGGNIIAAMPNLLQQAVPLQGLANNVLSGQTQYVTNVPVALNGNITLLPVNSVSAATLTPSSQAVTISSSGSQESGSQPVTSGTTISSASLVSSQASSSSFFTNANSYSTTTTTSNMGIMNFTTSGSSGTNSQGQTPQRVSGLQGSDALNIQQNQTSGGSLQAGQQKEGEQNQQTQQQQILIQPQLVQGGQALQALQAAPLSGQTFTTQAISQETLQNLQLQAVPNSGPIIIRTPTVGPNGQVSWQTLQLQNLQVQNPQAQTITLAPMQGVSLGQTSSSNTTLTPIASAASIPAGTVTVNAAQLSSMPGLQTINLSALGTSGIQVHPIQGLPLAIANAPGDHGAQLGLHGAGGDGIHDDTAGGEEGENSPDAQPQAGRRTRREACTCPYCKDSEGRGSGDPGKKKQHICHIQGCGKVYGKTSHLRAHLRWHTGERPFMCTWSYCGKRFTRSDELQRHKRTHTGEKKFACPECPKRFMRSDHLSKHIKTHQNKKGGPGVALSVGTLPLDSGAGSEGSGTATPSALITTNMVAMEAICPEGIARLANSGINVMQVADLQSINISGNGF
Bile acid receptor (Homo sapiens), sequence (Q96RI1 whole entry, looked up): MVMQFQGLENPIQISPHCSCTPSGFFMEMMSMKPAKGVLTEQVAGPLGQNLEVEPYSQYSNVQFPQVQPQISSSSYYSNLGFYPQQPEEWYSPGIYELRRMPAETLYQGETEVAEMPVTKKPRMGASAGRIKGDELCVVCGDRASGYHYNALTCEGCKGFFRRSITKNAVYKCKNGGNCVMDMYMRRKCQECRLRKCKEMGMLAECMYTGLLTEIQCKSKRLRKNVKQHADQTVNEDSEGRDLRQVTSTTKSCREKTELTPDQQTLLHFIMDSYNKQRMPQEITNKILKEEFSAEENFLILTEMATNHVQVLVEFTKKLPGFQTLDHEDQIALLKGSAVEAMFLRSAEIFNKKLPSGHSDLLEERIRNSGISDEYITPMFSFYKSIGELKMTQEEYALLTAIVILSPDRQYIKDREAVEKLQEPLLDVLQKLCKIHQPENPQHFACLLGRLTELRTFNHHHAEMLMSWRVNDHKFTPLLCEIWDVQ
Heat shock factor protein 1 (Homo sapiens), sequence (Q00613 whole entry, looked up, the tested form may be a part): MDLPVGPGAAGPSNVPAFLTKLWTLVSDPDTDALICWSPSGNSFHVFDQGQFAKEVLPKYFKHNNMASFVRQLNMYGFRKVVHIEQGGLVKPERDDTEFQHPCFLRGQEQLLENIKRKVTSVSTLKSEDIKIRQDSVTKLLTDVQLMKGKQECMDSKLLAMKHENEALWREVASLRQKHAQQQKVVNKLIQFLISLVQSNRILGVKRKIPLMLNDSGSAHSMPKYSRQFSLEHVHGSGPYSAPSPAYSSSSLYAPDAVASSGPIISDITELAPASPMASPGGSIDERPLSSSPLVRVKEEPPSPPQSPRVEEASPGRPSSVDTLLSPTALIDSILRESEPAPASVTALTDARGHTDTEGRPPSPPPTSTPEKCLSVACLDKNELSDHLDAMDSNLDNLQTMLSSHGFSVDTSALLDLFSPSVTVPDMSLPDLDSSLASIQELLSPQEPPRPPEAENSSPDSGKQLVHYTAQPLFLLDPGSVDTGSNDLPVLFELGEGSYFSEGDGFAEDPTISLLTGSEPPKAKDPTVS
Paired box protein Pax-6 (Homo sapiens), sequence (P26367 whole entry, looked up): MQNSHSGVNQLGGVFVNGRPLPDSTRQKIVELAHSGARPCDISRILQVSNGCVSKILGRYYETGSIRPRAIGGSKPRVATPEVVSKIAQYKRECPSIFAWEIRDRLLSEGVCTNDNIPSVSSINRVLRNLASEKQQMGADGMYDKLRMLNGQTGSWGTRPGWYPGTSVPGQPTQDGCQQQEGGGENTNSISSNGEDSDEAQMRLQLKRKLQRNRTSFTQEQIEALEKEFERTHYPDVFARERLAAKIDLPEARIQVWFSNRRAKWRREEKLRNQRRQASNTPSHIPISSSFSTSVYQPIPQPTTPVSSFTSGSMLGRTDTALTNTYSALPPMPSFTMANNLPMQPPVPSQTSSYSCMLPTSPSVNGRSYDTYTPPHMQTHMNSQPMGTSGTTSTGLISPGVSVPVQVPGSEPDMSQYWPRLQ
Hepatocyte nuclear factor 6 (Homo sapiens), sequence (Q9UBC0 whole entry, looked up, the tested form may be a part): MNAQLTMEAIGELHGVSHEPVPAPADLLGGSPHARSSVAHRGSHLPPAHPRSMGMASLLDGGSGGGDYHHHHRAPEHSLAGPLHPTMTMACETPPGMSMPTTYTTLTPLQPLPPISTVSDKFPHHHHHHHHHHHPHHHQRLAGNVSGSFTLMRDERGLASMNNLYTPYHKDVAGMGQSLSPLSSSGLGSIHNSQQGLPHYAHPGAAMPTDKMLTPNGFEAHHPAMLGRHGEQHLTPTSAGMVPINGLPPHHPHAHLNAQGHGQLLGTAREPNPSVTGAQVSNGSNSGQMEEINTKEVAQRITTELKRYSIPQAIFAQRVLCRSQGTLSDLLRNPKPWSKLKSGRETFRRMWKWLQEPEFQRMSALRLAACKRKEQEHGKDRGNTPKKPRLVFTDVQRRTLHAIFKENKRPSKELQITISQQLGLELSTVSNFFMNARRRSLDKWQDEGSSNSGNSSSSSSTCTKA

OC(c1ccc(Cl)cc1)(c1ccc(Cl)cc1)C(Cl)(Cl)Cl
active: [12] 2.86 µM
not listed: [19] | [20]
inactive: all other assays above

CCCN(CC)CC1COC2(CCC(C(C)(C)C)CC2)O1 (stereo unspecified)
active: [7] 22.7 µM | [8] 50 µM | [19] 60.3 µM | [9] 50 µM | [10] 16.1 µM | [11] 21.9 µM | [12] 13.5 µM | [20] 18.1 µM | [14] 35.5 µM | [16] 24.5 µM | [17] 86.3 µM
inactive: [1] | [3] | [4] | [5] | [6] | [15] | [18]

CS(=O)(=O)c1ccc(C(=O)C2C(=O)CCCC2=O)c([N+](=O)[O-])c1
not listed: [19]
inactive: all other assays above

CCN(CC)C(=O)C(C)Oc1cccc2ccccc12 (stereo unspecified)
active: [7] 23.6 µM | [9] 7.47 µM | [10] 0.949 µM | [12] 0.163 µM | [13] 50 µM | [20] 28 µM | [16] 28.8 µM
not listed: [3]
inactive: all other assays above

O=c1n(Cl)c(=O)n(Cl)c(=O)n1Cl
active: [12] 50 µM
not listed: [2]
inactive: all other assays above

COP(=S)(OC)Oc1ccc([N+](=O)[O-])c(C)c1
active: [9] 50 µM | [12] 13.5 µM | [13] 50 µM | [20] 50 µM | [16] 14 µM
not listed: [19]
inactive: all other assays above

N#Cc1c(Cl)cccc1Cl
active: [12] 21.6 µM
not listed: [2]
inactive: all other assays above

C=C(C)CN(CC)c1c([N+](=O)[O-])cc(C(F)(F)F)cc1[N+](=O)[O-]
active: [10] 13.3 µM | [12] 9.5 µM
not listed: [2]
inactive: all other assays above

CCNC(=O)NC(=O)C(C#N)=NOC
not listed: [19]
inactive: all other assays above

COCC(C)N(C(=O)CCl)c1c(C)csc1C (stereo unspecified)
active: [12] 1.06 µM | [16] 5.88 µM
not listed: [10] | [19]
inactive: all other assays above

CCCCOCN(C(=O)CCl)c1c(CC)cccc1CC
active: [10] 0.888 µM | [12] 0.265 µM
not listed: [19] | [20]
inactive: all other assays above

CCCCC(O)(Cn1cncn1)c1ccc(Cl)cc1Cl (stereo unspecified)
active: [2] 91.3 µM | [8] 88.4 µM | [9] 61.5 µM | [11] 31 µM | [12] 13 µM | [20] 24.7 µM | [17] 50 µM | [18] 65 µM
not listed: [19]
inactive: all other assays above

Clc1cccc(C(Cl)(Cl)Cl)n1
active: [12] 48.7 µM
not listed: [3] | [10] | [13]
inactive: all other assays above

CC(C)=CC1C(C(=O)OCc2coc(Cc3ccccc3)c2)C1(C)C (stereo unspecified)
active: [9] 50 µM | [10] 14.6 µM | [12] 5.63 µM | [13] 11.2 µM
inactive: all other assays above
